# Reference: PubChem BioAssay (NCI)
# About 79,000 compounds went through this panel and 15% of them were active in at least one assay; those are over-represented in the sample as a whole. The source made the active and inactive calls. No stated cut-off is given here; in the data, active means growth inhibition above about 70%; inactive means the rest.
# Assay: NCI Yeast Anticancer Drug Screen. Data for the bub3 strain (AID 167)
# Conditions: S. cerevisiae bub3 mutant strain, at 50.0 µM, active compounds read high
# Summary of the method: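 Mutant yeast screening strain plus compound; vehicle-treated cultures serve as the 0% inhibition reference.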
row,Compound,growth inhibition
1,CN(C)c1ccccc1C(=O)NNC(=S)Nc1ccccc1,30.4% (inactive)
2,COc1cccc2c1C(=O)c1c(C)c(C)c(C)c(C)c1-2,14.6% (inactive)
3,C#CC(OC(=O)NC(C(=O)OC)C(C)C)(c1ccccc1)c1ccccc1 (stereo not given),0.2% (inactive)
4,CC(=O)[C@@]1(O)CC[C@H]2[C@@H]3C[C@H](C)C4=CC(=O)C=C[C@]4(C)[C@@]3(F)[C@@H](O)C[C@@]21C,-4.5% (inactive)
5,N#CC1(c2ccccc2)C(c2ccccc2)CC(O)(c2ccccc2)C(C(=O)c2ccccc2)C1c1ccccc1 (stereo not given),-1.1% (inactive)
6,c1ccc(-c2cc(-c3ccccc3)n(-c3ccccc3)c2-c2ccccc2)cc1,24.4% (inactive)
7,NC(=S)N/N=C1/CC(=O)N(c2ccccc2)C1c1ccccc1 (stereo not given),32.4% (inactive)
8,CCCCC(CC)COCCC(=O)O (stereo not given),-19.8% (inactive)
9,COc1cc(OC)c2c(=O)cc(-c3ccc(OC)c(OC)c3OC)oc2c1,-18.4% (inactive)
10,O=c1oc2nc(-c3ccccc3)[nH]c(=O)c2c2c1CCCC2,-17.9% (inactive)
11,O=c1c2ccccc2nc(-c2ccccc2Cl)n1NCC1(O)OCC(O)C(O)C1O (stereo not given),-1.2% (inactive)
12,COC(=O)C(=O)C1CSC2=C(CS(=O)(=O)c3ccccc32)C1=O (stereo not given),-17.5% (inactive)
13,Cc1cc(=O)oc2c(C)c3oc4c(c3cc12)CN(C)CC4,13.9% (inactive)
14,COc1ccccc1Nc1nc(NNC(=O)Cc2ccccc2)nc(NNC(=O)c2ccncc2)n1,22.7% (inactive)
15,CCOCCOCCOC(=O)c1ccccc1O,11.2% (inactive)
16,CCOC(OCC)/C(C)=N/N(C)C,-6.1% (inactive)
17,Nc1cccc(N)n1,-0.7% (inactive)
18,C=C(C(=C)N1N=NC2C3CCC(C3)C21)N1N=NC2C3CCC(C3)C21 (stereo not given),-4.75% (inactive)
19,O=C(O)CCCC(=O)c1ccccc1,-5.9% (inactive)
20,CC(C)C1CCC(=O)CC1,0.75% (inactive)

row,Compound,growth inhibition
1,O=[N+]([O-])c1cccc(NC(c2ccccc2)S(=O)(=O)O)c1 (stereo not given),8.75% (inactive)
2,O=c1oc2ccccc2c(O)c1[N+](=O)[O-],-7.15% (inactive)
3,CC(C)=NOCCC#N,8.35% (inactive)
4,O=C(O)CCCCCC1=CCCCC1,24.6% (inactive)
5,CCCNc1ccc2c(c1)C(O)c1ccccc1-2 (stereo not given),-4% (inactive)
6,C/C=C/c1cc(C=O)cc(OC)c1O,-4.4% (inactive)
7,CCOC(=O)Cc1csc2[n+]1C(=O)/C(=C/c1cccc(OC)c1O)S2,13.3% (inactive)
8,Cc1nc(N)nc(-c2ccccc2)c1N=Nc1ccccc1Br,-0.85% (inactive)
9,COc1ccc(NC(=O)Oc2ccc3c(C)cc(=O)oc3c2)c(OC)c1 (tested in a mixture with another compound),1.8% (inactive)
10,CC(=O)OCCOc1ccccc1Cl,-23.1% (inactive)
11,CCCc1c(-c2ccccc2)nc(N)nc1-c1nc(N)nc(-c2ccccc2)c1CCC,-2.25% (inactive)
12,CCNC(=O)C1CCN(Cc2c[nH]c3ccccc23)CC1,0.6% (inactive)
13,O=C(O)c1ccc(C(=O)Nc2cccc3ccccc23)c(C(=O)O)c1,3.55% (inactive)
14,COc1c2c(cc3occ(-c4ccc(CC=C(C)C)cc4)c(=O)c13)OC(C)(C)C=C2,-12.4% (inactive)
15,CCOc1ccc(/C(O)=C/c2nc3ccccc3nc2/C=C(\O)c2ccc(OCC)cc2)cc1,36% (inactive)
16,Cc1ccccc1NC(=O)C(=O)Cc1nc2ccccc2s1,9.15% (inactive)
17,O=C(Nc1cc([N+](=O)[O-])ccc1Cl)c1ccc(F)cc1,28.9% (inactive)
18,CC(=O)NC(C=O)C(O)C(O)C(O)CO (stereo not given),-7% (inactive)
19,O=C(O)c1nc2ccccc2c(=O)[nH]1,-12.2% (inactive)
20,CCCCCCCCN(C)/N=N/c1nc[nH]c1C(N)=O,17.8% (inactive)

# Assay: NCI Yeast Anticancer Drug Screen. Data for the mlh1 rad18 strain (AID 175)
# Conditions: S. cerevisiae mlh1 rad18 strain growth inhibition; at 50.0 µM; active compounds read high
# Summary of the method: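 In this whole-cell yeast screen, a strain with altered DNA damage repair is challenged with compound, and its growth is measured against matched vehicle-treated controls.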
row,Compound,growth inhibition
1,CN(C)c1ccccc1C(=O)NNC(=S)Nc1ccccc1,19.4% (inactive)
2,COc1cccc2c1C(=O)c1c(C)c(C)c(C)c(C)c1-2,-10.1% (inactive)
3,C#CC(OC(=O)NC(C(=O)OC)C(C)C)(c1ccccc1)c1ccccc1 (stereo not given),7.55% (inactive)
4,CC(=O)[C@@]1(O)CC[C@H]2[C@@H]3C[C@H](C)C4=CC(=O)C=C[C@]4(C)[C@@]3(F)[C@@H](O)C[C@@]21C,-22.1% (inactive)
5,N#CC1(c2ccccc2)C(c2ccccc2)CC(O)(c2ccccc2)C(C(=O)c2ccccc2)C1c1ccccc1 (stereo not given),-3.5% (inactive)
6,c1ccc(-c2cc(-c3ccccc3)n(-c3ccccc3)c2-c2ccccc2)cc1,-3.35% (inactive)
7,NC(=S)N/N=C1/CC(=O)N(c2ccccc2)C1c1ccccc1 (stereo not given),38.9% (inactive)
8,CCCCC(CC)COCCC(=O)O (stereo not given),-18.8% (inactive)
9,COc1cc(OC)c2c(=O)cc(-c3ccc(OC)c(OC)c3OC)oc2c1,-40.5% (inactive)
10,O=c1oc2nc(-c3ccccc3)[nH]c(=O)c2c2c1CCCC2,19.9% (inactive)
11,O=c1c2ccccc2nc(-c2ccccc2Cl)n1NCC1(O)OCC(O)C(O)C1O (stereo not given),3.25% (inactive)
12,COC(=O)C(=O)C1CSC2=C(CS(=O)(=O)c3ccccc32)C1=O (stereo not given),-2.1% (inactive)
13,Cc1cc(=O)oc2c(C)c3oc4c(c3cc12)CN(C)CC4,25.8% (inactive)
14,COc1ccccc1Nc1nc(NNC(=O)Cc2ccccc2)nc(NNC(=O)c2ccncc2)n1,25.6% (inactive)
15,CCOCCOCCOC(=O)c1ccccc1O,4.4% (inactive)
16,CCOC(OCC)/C(C)=N/N(C)C,-2.5% (inactive)
17,Nc1cccc(N)n1,-14.6% (inactive)
18,C=C(C(=C)N1N=NC2C3CCC(C3)C21)N1N=NC2C3CCC(C3)C21 (stereo not given),-7.95% (inactive)
19,O=C(O)CCCC(=O)c1ccccc1,20.1% (inactive)
20,CC(C)C1CCC(=O)CC1,-4.9% (inactive)

row,Compound,growth inhibition
1,O=[N+]([O-])c1cccc(NC(c2ccccc2)S(=O)(=O)O)c1 (stereo not given),5.15% (inactive)
2,O=c1oc2ccccc2c(O)c1[N+](=O)[O-],3.65% (inactive)
3,CC(C)=NOCCC#N,-14.3% (inactive)
4,O=C(O)CCCCCC1=CCCCC1,23.5% (inactive)
5,CCCNc1ccc2c(c1)C(O)c1ccccc1-2 (stereo not given),-2.95% (inactive)
6,C/C=C/c1cc(C=O)cc(OC)c1O,5.75% (inactive)
7,CCOC(=O)Cc1csc2[n+]1C(=O)/C(=C/c1cccc(OC)c1O)S2,38.2% (inactive)
8,Cc1nc(N)nc(-c2ccccc2)c1N=Nc1ccccc1Br,11.8% (inactive)
9,COc1ccc(NC(=O)Oc2ccc3c(C)cc(=O)oc3c2)c(OC)c1 (tested in a mixture with another compound),12.3% (inactive)
10,CC(=O)OCCOc1ccccc1Cl,-13.1% (inactive)
11,CCCc1c(-c2ccccc2)nc(N)nc1-c1nc(N)nc(-c2ccccc2)c1CCC,-1.4% (inactive)
12,CCNC(=O)C1CCN(Cc2c[nH]c3ccccc23)CC1,-18.1% (inactive)
13,O=C(O)c1ccc(C(=O)Nc2cccc3ccccc23)c(C(=O)O)c1,-10.2% (inactive)
14,COc1c2c(cc3occ(-c4ccc(CC=C(C)C)cc4)c(=O)c13)OC(C)(C)C=C2,-35.5% (inactive)
15,CCOc1ccc(/C(O)=C/c2nc3ccccc3nc2/C=C(\O)c2ccc(OCC)cc2)cc1,13.6% (inactive)
16,Cc1ccccc1NC(=O)C(=O)Cc1nc2ccccc2s1,20.4% (inactive)
17,O=C(Nc1cc([N+](=O)[O-])ccc1Cl)c1ccc(F)cc1,19.8% (inactive)
18,CC(=O)NC(C=O)C(O)C(O)C(O)CO (stereo not given),2.25% (inactive)
19,O=C(O)c1nc2ccccc2c(=O)[nH]1,-4.6% (inactive)
20,CCCCCCCCN(C)/N=N/c1nc[nH]c1C(N)=O,24.4% (inactive)
